# G9a inh: qHTS Assay for Inhibitors of Histone Lysine Methyltransferase G9a; Histone-lysine N-methyltransferase EHMT2 (Homo sapiens), Q96KQ7; G9a H3K9 monomethylation, AlphaScreen, 2 h; Potency, µM (highest dose often 102 µM), without a hit: at the top dose activity, negative = inhibition, actives largely listed as inhibitors; 8.8% of 350,000 active; note: % is set by controls: 0 for no effect and ±100 for the full control effect; nearly all actives have a fitted effect of over 75% in size
#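 Using a bead-based AlphaScreen, monomethylated H3K9 product from 2 h room-temperature reactions (G9a 20 nM, peptide 500 nM, SAM 20 uM) was detected with 0.5 ug/mL rabbit anti-H3K9me1 antibody.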
# JMJD2A Tudor inh: qHTS Assay for Inhibitors of JMJD2A-Tudor Domain; 4.4% of 390,000 active; Potency, µM (titrated, usually from 114 µM), for the others: at the top dose activity change, negative = inhibition, actives largely listed as inhibitors; AID 504339, 2011; AlphaScreen JMJD2A-Tudor / H3K4me3 peptide binding; note: % is set by controls: 0 for no effect and ±100 for the full control effect; nearly all actives have a fitted effect of over 50% in size
# Sfp PPTase inh: qHTS Assay for Inhibitors of Bacillus subtilis Sfp phosphopantetheinyl transferase (PPTase) | 4'-phosphopantetheinyl transferase ffp (Bacillus subtilis), Q9F4F7 | Biochemical Sfp PPTase activity, qHTS | Potency, µM, inactives show largest response in the series, negative = inhibition, actives largely listed as inhibitors | 3.5% of 310,000 active | AID 1490, 2009;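 note: the enzyme is Sfp with the accession as filed and its product quenches rhodamine fluorescence; 0% = enzyme reaction without inhibitor and -100% = no enzyme wells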
#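 Sfp 15 nM + cpd, 15 min RT; start w/ rhodamine-CoA 5 uM, BHQ-2-YbbR 12.5 uM (final); 50 mM Hepes pH 7.6, 10 mM MgCl2, 0.01% NP-40, 0.01% BSA; read 525/598 nm at 0 and 30 min.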
# HP1b chromo inh: HTS for Inhibitors of HP1-beta Chromodomain Interactions with Methylated Histone Tails; AlphaScreen HP1-beta / biotin-H3K9me3 peptide binding; Potency, µM (highest dose often 114 µM), without a hit: at the highest dose activity change, negative = inhibition, most hits filed as inhibitors; 0.56% of 390,000 active; note: nearly all actives have a fitted effect of over 70% in size
#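 Compound inhibition of the preformed complex between 50 nM HP1-beta and 50 nM biotinylated H3K9me3 peptide was read by AlphaScreen. Buffer was PBS pH 7.4 with 0.01% Tween-20. Incubations ran 30 min at room temperature, with 10 ug/mL donor/acceptor beads.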
# BAZ2B inh: qHTS Assay for Inhibitors of BAZ2B | AlphaScreen BAZ2B-H3K14Ac peptide displacement | Potency, µM (top dose mostly 114 µM), without a hit: at the highest dose activity change, negative = inhibition, most hits filed as inhibitors | 4.4% of 360,000 active | AID 504333, 2011; note: % is set by controls: 0 for no effect and ±100 for the full control effect; nearly all actives have a fitted effect of over 60% in size
#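 Compounds, titrated to a top concentration of 110 uM, were incubated 30 min at room temperature with preformed BAZ2B/acetyl-K14 H3 peptide complex (50 nM each). Proximity signal was measured by AlphaScreen after 20 min with beads.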
# * marks the source's active call; other numbers are inactive results; ? = inconclusive; nt = not tested or not shown; [ ] = remark or other dose. Compounds with a hit are over-represented: about 12% of the library has one in this group of screens. Calls come from the whole dose curve; as a rule, active = well fitted curve in the direction sought with a large enough effect; inconclusive = small, poorly fitted or top-dose-only effect, or another doubt; inactive = no such curve, though single readings can be large; an effect the other way counts as inactive or inconclusive. Potency is the fitted concentration of half-maximal effect.
SMILES,G9a inh,JMJD2A Tudor inh,Sfp PPTase inh,HP1b chromo inh,BAZ2B inh
CCOc1cc(N2CCOCC2)c(OCC)cc1NC(=O)CSc1ncccn1,40µM*,-18%,0%,-25%,-27%
O=C(Nc1ccc(O)cc1)/C(=C\C=C\c1ccccc1)NC(=O)c1ccccc1,?,-35%,19%,2%,?
CCCn1c(=NC(=O)c2ccco2)c(C(=O)OCC)cc2c(=O)n3ccccc3nc21,2%[12.7 µM],-15%,?,27%,-5%
Cc1c(C)c2ccc(OCC(=O)NCCCn3ccnc3)cc2oc1=O,1%,22µM*,-2%,42%,-17%[57.1 µM]
Cc1cc(C)n(-c2ccc([N+](=O)[O-])cc2-c2nn[nH]n2)n1,?,-28%,79µM*,28%,?
COc1ccc(C(=O)N(c2ccc(C)cc2)C2C=CS(=O)(=O)C2)cc1OC (configuration not stated),-3%,-3%,21%,37%,-2%
COc1cc(CNc2nc(C)c([N+](=O)[O-])c(C)c2C#N)cc(OC)c1OC,-7%[59 µM],-16%,-1%,0%,-38%
COCCCNC(=S)NNC(=S)Nc1ccc(F)cc1F,2.5µM*,1.6µM*,79µM*,-13%,?
COCc1c(C(=O)OCC(=O)c2c(N)n(CC(C)C)c(=O)n(C)c2=O)oc2ccccc12,-12%[59 µM],-9%,10%,22%,-16%
C[C@H](CO)N1C[C@H](C)[C@@H](CN(C)Cc2ccc(Oc3ccccc3)cc2)Oc2ccc(NC(=O)Cn3cnnn3)cc2C1=O,nt,?,nt,8%,nt
Cc1ccc(C(=O)NC(=S)N2CCN(C(=O)OC(C)(C)C)CC2)cc1Br,24%,-12%,22%,24%,-11%
O=C1CC(c2ccco2)CC2=C1C1c3ccccc3C(=O)N1c1ccccc1N2 (configuration not stated),18µM*,-23%,20µM*,-12%,?
O=C(NCCO)C1CCN(S(=O)(=O)c2ccc(F)cc2)CC1,-1%[59 µM],-11%,3%,24%,2%
O=C(CC(c1ccccc1)c1ccco1)Nc1nccs1 (configuration not stated),50µM*,-24%,-21%,6%,?
CCOCCCNCc1cc(Cl)ccc1OCC,?,1%,16%,55%,-14%
CC1(C)CC(c2nc(-c3ccc([N+](=O)[O-])cc3)cs2)CCO1 (configuration not stated),50µM*,-14%[57.1 µM],?,7%,?
CCOC(=O)c1cc(C)sc1NC(=O)CN1CCN(C(=O)c2ccco2)CC1,57%,-20%,14%,0%,-16%
COc1ccc(S(=O)(=O)N/N=C(/C)c2ccncc2)cc1OC,11µM*,-17%,-5%,45%,-24%
COc1cc(/C=N\Nc2nncn2N)ccc1OC(C)=O,71µM*,-8%,-25%,41%,-15%
COc1ccc(OC2CCN(S(=O)(=O)c3cccc(F)c3)CC2)cc1,82%,4%,-6%,33%,17%
CN1CCC/C1=C/C=C1\SC(=S)NC1=O,10µM*,-30%,28µM*,-15%,?
S=C(NCc1ccco1)Nc1cc(-c2ccccc2)[nH]n1,-151%[59 µM],?,1%,?,40µM*
Cc1ccc(S(=O)(=O)c2nc(-c3ccco3)oc2SC(C)C)cc1,45µM*,-16%,-2%,14%,-14%
COc1ccc(CNc2nc3c(c(=O)n(Cc4ccc(F)cc4)c(=O)n3C)n2C)cc1,?,?,17%,-5%,?
COc1ccc(NC(=O)c2c(N)cnn2C)cc1,nt,-10%,14%,23%,-4%

# Bioassay records as filed in PubChem BioAssay.
